A short description of this test: inhibition of 26S proteasome fluorogenic peptide cleavage, counter-screen for 26S proteasome disassembly project, biochemical, fluorogenic peptides, secondary (AID 2132). Conditions: yeast 26S proteasome, fluorogenic peptide cleavage rate; with Suc-LLVY-amc; at 100 µM; stronger effect = higher value.

The values below come from PubChem BioAssay AID2132 (NMMLSC, 2009).

The source made the active and inactive calls.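 How the source made its calls: active means inhibition above 20%; inactive means the rest.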 Peptide text beside a SMILES is read from it. * marks the point of attachment. Cbz = O=C(OCc1ccccc1)*

Take `CC(=O)N1C(=O)C(=C2C=C(C)OC(C)=C2)c2ccccc21`: the inhibition is 45% (active). Next, `CC(C)C[C@@H](C=O)NC(=O)[C@H](CC(C)C)NC(=O)[C@H](CC(C)C)NC(=O)OCc1ccccc1` (Cbz-Leu-Leu-Leu-aldehyde): 97% (active).
